Rows were chosen to be rich in hits. Some 9.5% of all compounds tested hit in one or more screens of this group.
Pf growth 48h – P. falciparum growth inhibition at 48 hours (one generation); P. falciparum luciferase growth in erythrocytes, 48 h; Potency, µM (highest dose often 28.7 µM), for the others: at the highest dose activity change, negative = inhibition, most hits filed as inhibitors; actives 5.9% (n = 310,000); AID 504832; active means well fitted inhibition curve with a large enough effect; inconclusive means small, poorly fitted or top-dose-only effect, or another doubt; inactive means no such curve, though single readings can be large or run the other way; further: on the % scale 0 is the no-effect control and ±100 the full control effect
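Luciferase-expressing P. falciparum in infected erythrocytes (2% hematocrit, 0.1% parasitemia final) in RPMI 1640/0.5% Albumax were exposed to compound for 48 hours at 37 C, 5% CO2; growth read as luminescence.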
RE007 growth inh – less growth of the S. pombe RE007 Vpr strain | S. pombe RE007 Vpr strain, BacTiter-Glo ATP luminescence, 24 h | actives 0.21% (n = 360,000) | Potency, µM (series often up to 92.2 µM), inactives show top-dose activity change, negative = less growth, actives largely listed as inhibitors; active means well fitted falling curve with a large enough effect; inconclusive means small, poorly fitted or top-dose-only effect; inactive means no such curve, though single readings can be large or run the other way; further: on the % scale 0 is the no-effect control and ±100 the full control effect; nearly all actives have a fitted effect of over 50% in size
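Fission yeast RE007 carrying one integrated HIV-1 vpr copy, seeded at OD 0.01 in PMG+AL medium with 23 nL pinned compound. Grown 24 h at 30 degrees; viability read by BacTiter-Glo luminescence after 5 min.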
NS1 inh – influenza NS1 inhibition; Potency, µM (doses to about 46.1 µM), without a hit: at the highest dose activity, positive = more growth; actives 0.4% (n = 270,000); AID 2326; further: actives are rising curves; nearly all actives have a fitted effect of over 50% in size
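S. cerevisiae expressing influenza A NS1, grown in glucose, washed, then diluted 1:100 into pH 6.0 -URA galactose medium with 23 nl compound. Growth recovery read as OD600; NS1-free strain serves as control.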
SARS PLP yeast – SARS-CoV PLP inhibition in yeast; S. cerevisiae expressing SARS-CoV PLpro, growth rescue; Potency, µM (top dose mostly 32.9 µM), without a hit: at the top dose activity, positive = growth rescue, most hits filed as activators; actives 0.19% (n = 330,000); further: 0% is about no effect; nearly all actives have a fitted effect of over 55% in size
Pf growth 96h – inhibits malaria parasite growth, 96 h; P. falciparum luciferase reporter growth, 96 h; Potency, µM (top dose mostly 28.7 µM), for inactives: top-dose activity change, negative = inhibition, hits mostly inhibitors; actives 6.9% (n = 320,000); active means well fitted inhibition curve with a large enough effect; inconclusive means small, poorly fitted or top-dose-only effect, or another doubt; inactive means no such curve, though single readings can be large or run the other way; further: on the % scale 0 is the no-effect control and ±100 the full control effect
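Parasite growth measured via integrated firefly luciferase reporter in P. falciparum. Infected erythrocytes at 2% hematocrit, 0.05% parasitemia final were treated 96 hours at 37 C under 5% CO2, and luminescence was read.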
An asterisk follows results filed as active; [ ] = another dose, or the depositor's remark. Unless noted, the call rests on the fitted dose curve. Potency means the concentration at half of the fitted maximal effect.

`CN(C(=S)Nc1ccc(SC(F)F)cc1)C(c1ccccc1)c1ccccc1` gave Pf growth 48h 9.3µM*, RE007 growth inh -17%, NS1 inh 5%, SARS PLP yeast -4% and Pf growth 96h inconclusive.
Cc1cc(N2CCCCC2)nc(SCc2ccc(C#N)cc2)n1 was read as Pf growth 48h 15µM*, RE007 growth inh -2%, NS1 inh -23% and SARS PLP yeast -9%.
Screening O=C(CSc1nc2cc(S(=O)(=O)N3CCOCC3)ccc2o1)NC1CCCc2ccccc21 (stereo unspecified) returned Pf growth 48h 9.3µM*, RE007 growth inh 0%, NS1 inh -68%, SARS PLP yeast -2% and Pf growth 96h inconclusive.
CCOc1ccc2c(c1)C(c1ccc(C)o1)=NNC(c1ccncc1)=N2 was read as Pf growth 48h 1.5µM*, RE007 growth inh 3%, SARS PLP yeast -6% and Pf growth 96h 3%.
`CN(C(=O)C1CCC(=O)N(Cc2ccccc2F)C1)C1CCOCC1` (stereo unspecified) gave Pf growth 48h 6%, RE007 growth inh -10%, NS1 inh 18%, SARS PLP yeast 14% and Pf growth 96h inconclusive.
`COc1ccc(Nc2nc(N3CCN(S(=O)(=O)N(C)C)CC3)nc3ccccc23)cc1` gave Pf growth 48h 10µM*, RE007 growth inh -8%, NS1 inh -3%, SARS PLP yeast 3% and Pf growth 96h 8.3µM*.
Screening CCOC(=O)c1c(NC(=O)CSc2nnc(N)s2)sc(C)c1-c1ccc(C)cc1 returned Pf growth 48h inconclusive, RE007 growth inh -3%, NS1 inh 17%, SARS PLP yeast -97% and Pf growth 96h 10µM*.
`CC(=O)Nc1nc2ccccc2n1Cc1ccc(Cl)cc1` gave Pf growth 48h 2.9µM*, RE007 growth inh -15%, NS1 inh -36%, SARS PLP yeast -1% and Pf growth 96h inconclusive.
For O=C1CC(SCc2nc3ccccc3[nH]2)C(=O)N1c1ccc(F)c(Cl)c1 (stereo unspecified) the results were RE007 growth inh -5%[3.69 µM], NS1 inh -27%, SARS PLP yeast -49% and Pf growth 96h 9%.
CCCN1CCc2c(sc(NC(=O)c3ccc(S(=O)(=O)N(C)c4ccccc4)cc3)c2C(=O)NC)C1 was read as Pf growth 48h 3.3µM*, RE007 growth inh -5%, NS1 inh 30%, SARS PLP yeast 4% and Pf growth 96h 2.6µM*.
Screening COc1ccc([C@]2(C(C)C)ON(c3ccccc3C(F)(F)F)C2=O)cc1 returned Pf growth 48h 1µM*, RE007 growth inh -13%, SARS PLP yeast 3% and Pf growth 96h 2.1µM*.
Screening Cc1cc(NC(=O)CCC(=O)N(c2cccnc2)C(C(=O)NC2CCCC2)c2ccccc2)no1 (stereo unspecified) returned Pf growth 48h -20%, RE007 growth inh -9%, NS1 inh -6%, SARS PLP yeast 1% and Pf growth 96h 29%.
O=C1c2cccc3cccc(c23)C(=O)N1CCN1CCN(C(=S)Nc2ccc(Cl)cc2)CC1 was read as Pf growth 48h 28%, RE007 growth inh 18%, NS1 inh 12%, SARS PLP yeast 17% and Pf growth 96h 238%.
`O=C(NCc1ccc(F)cc1)c1cc2sccc2n1Cc1ccc(F)cc1` gave Pf growth 48h inconclusive, NS1 inh 6%, SARS PLP yeast -9% and Pf growth 96h 10µM*.
For COc1ccc(NC(=O)C2Cc3ccccc3CN2C(=O)c2ccco2)cc1 (stereo unspecified) the results were Pf growth 48h -1%, RE007 growth inh -18%, NS1 inh -2%, SARS PLP yeast 0% and Pf growth 96h 5%.
COc1cc(NC(=S)N2CCN(S(=O)(=O)c3ccc(F)cc3)CC2)cc(OC)c1 was read as Pf growth 48h 2.3µM*, RE007 growth inh -8%, NS1 inh 4%, SARS PLP yeast 5% and Pf growth 96h -27%.
COc1cc(C2(C)SCCCS2)cc(OC)c1OC was read as RE007 growth inh 5%.
For CC(=O)Nc1nc(-c2ccc([N+](=O)[O-])cc2)cs1 the results were Pf growth 48h 24%, RE007 growth inh -3%, SARS PLP yeast -7% and Pf growth 96h -14%.
Screening O=C(c1ccc(-c2ccc([N+](=O)[O-])cc2)o1)N1CCCCCCC1 returned Pf growth 48h 9%, RE007 growth inh -90%, SARS PLP yeast 3% and Pf growth 96h 42%.
